Among the data in ChEMBL document CHEMBL1961873, “Compounds: GSK PKIS; Assays: Nanosyn kinase panel” (2012) are inhibition values, retold here.

Test [1] deals with T1, Mitogen-activated protein kinase 12 (Homo sapiens) (UniProt P53778).
T1 sequence (whole entry): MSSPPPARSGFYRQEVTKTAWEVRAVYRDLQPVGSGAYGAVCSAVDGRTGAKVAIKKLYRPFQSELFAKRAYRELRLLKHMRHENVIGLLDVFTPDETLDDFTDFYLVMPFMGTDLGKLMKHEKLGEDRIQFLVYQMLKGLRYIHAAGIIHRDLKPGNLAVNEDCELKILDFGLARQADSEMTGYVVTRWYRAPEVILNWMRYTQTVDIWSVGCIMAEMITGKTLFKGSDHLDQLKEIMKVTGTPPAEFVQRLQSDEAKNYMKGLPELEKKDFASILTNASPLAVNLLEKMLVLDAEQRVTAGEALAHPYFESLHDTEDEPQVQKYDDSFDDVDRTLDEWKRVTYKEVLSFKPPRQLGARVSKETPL
Conditions: at 1 µM.

In test [2] the target is SRSF protein kinase 1 (Homo sapiens) (UniProt Q96SB4). Conditions: at 0.1 µM.
Test [3] has the same target. The settings on record: at 1 µM.
The target in test [4] is Phosphatidylinositol 4,5-bisphosphate 3-kinase catalytic subunit alpha isoform (Homo sapiens) (UniProt P42336). Conditions: at 0.1 µM.
Test [5] has the same target. Conditions: at 1 µM.
Test [6] deals with T2, Phosphatidylinositol 4,5-bisphosphate 3-kinase catalytic subunit delta isoform (Homo sapiens) (UniProt O00329).
T2 sequence (whole entry): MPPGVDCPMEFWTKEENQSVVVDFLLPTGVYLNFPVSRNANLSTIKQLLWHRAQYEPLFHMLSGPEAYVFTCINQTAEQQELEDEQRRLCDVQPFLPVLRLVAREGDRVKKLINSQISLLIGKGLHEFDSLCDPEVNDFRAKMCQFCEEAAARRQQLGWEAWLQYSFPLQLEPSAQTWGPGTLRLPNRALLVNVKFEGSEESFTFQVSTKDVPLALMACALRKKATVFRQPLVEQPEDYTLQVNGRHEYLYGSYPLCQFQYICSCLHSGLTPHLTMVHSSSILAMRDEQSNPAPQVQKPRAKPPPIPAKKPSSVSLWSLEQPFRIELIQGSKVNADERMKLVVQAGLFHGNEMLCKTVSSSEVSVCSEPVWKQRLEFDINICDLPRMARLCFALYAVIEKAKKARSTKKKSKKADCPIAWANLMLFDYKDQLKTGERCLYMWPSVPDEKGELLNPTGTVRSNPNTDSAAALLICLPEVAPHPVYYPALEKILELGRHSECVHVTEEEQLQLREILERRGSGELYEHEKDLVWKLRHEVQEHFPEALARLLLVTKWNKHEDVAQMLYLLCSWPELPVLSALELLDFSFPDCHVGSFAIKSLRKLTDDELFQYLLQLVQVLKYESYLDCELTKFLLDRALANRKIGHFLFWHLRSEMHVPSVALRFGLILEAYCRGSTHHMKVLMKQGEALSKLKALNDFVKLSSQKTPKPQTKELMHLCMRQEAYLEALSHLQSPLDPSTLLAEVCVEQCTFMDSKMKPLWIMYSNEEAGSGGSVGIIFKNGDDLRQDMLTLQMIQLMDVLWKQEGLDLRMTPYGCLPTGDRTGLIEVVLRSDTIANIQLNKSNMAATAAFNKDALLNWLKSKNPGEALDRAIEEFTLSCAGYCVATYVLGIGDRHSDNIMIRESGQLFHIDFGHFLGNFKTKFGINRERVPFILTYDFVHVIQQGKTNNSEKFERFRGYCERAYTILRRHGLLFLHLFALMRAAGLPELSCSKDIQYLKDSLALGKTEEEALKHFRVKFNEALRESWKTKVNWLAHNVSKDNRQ
Conditions: at 0.1 µM.

Test [7] concerns the target T2, Phosphatidylinositol 4,5-bisphosphate 3-kinase catalytic subunit delta isoform (Homo sapiens). The settings on record: at 1 µM.
The target of test [8] is Phosphatidylinositol 4-kinase beta (Homo sapiens) (UniProt Q9UBF8). Conditions: at 0.1 µM.
The target is the same in test [9]. The settings on record: at 1 µM.
Test [10] deals with Sphingosine kinase 1 (Homo sapiens) (UniProt Q9NYA1). The settings on record: at 0.1 µM.
The target is the same in test [11]. The settings on record: at 1 µM.
Test [12] has as its target T3, Sphingosine kinase 2 (Homo sapiens) (UniProt Q9NRA0).
T3 sequence (whole entry): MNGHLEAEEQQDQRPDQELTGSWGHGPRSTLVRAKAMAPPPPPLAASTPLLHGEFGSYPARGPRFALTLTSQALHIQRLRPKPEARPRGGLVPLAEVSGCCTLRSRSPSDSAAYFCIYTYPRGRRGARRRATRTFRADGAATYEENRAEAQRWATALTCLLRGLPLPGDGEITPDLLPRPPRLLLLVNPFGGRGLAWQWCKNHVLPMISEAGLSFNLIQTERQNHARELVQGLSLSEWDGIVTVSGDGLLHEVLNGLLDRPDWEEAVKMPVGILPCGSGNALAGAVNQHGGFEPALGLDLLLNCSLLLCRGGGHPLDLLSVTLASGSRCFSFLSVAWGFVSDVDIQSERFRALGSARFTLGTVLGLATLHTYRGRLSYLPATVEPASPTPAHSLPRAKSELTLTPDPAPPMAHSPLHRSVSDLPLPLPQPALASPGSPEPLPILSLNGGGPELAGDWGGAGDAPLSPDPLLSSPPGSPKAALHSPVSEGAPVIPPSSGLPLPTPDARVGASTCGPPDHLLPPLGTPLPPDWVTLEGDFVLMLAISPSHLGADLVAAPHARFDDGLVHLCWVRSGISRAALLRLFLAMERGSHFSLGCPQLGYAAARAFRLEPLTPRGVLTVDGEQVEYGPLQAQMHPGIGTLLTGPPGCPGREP
Conditions: at 0.1 µM.

The target of test [13] is T3, Sphingosine kinase 2 (Homo sapiens). Conditions: at 1 µM.
Test [14] has as its target Casein kinase II subunit alpha (Homo sapiens) (UniProt P68400). The settings on record: at 0.1 µM.
The target is the same in test [15]. The settings on record: at 1 µM.
In test [16] the target is T4, Inhibitor of nuclear factor kappa-B kinase subunit alpha (Homo sapiens) (UniProt O15111).
T4 sequence (whole entry): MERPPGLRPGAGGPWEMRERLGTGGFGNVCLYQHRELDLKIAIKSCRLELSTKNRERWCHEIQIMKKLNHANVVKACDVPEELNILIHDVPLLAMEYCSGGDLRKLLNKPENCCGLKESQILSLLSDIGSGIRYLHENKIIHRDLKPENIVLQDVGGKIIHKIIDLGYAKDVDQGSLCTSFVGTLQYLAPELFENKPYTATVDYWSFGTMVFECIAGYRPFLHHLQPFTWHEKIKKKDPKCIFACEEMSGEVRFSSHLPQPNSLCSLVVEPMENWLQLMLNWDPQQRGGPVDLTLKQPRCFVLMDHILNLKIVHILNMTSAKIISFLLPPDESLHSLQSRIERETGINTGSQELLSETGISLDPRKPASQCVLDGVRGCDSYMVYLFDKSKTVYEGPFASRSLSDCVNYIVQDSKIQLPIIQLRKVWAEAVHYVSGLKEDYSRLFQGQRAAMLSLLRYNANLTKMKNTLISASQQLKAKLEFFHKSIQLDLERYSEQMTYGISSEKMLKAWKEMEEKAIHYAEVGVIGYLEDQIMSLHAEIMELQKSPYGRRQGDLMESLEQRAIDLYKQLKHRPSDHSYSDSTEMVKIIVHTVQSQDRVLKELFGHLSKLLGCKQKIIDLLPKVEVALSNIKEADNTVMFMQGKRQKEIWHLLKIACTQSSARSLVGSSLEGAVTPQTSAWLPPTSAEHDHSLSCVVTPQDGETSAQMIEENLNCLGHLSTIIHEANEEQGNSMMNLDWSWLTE
Conditions: at 0.1 µM.

The target in test [17] is T4, Inhibitor of nuclear factor kappa-B kinase subunit alpha (Homo sapiens). The settings on record: at 1 µM.
Test [18] concerns the target T5, Inhibitor of nuclear factor kappa-B kinase subunit beta (Homo sapiens) (UniProt O14920).
T5 sequence (whole entry): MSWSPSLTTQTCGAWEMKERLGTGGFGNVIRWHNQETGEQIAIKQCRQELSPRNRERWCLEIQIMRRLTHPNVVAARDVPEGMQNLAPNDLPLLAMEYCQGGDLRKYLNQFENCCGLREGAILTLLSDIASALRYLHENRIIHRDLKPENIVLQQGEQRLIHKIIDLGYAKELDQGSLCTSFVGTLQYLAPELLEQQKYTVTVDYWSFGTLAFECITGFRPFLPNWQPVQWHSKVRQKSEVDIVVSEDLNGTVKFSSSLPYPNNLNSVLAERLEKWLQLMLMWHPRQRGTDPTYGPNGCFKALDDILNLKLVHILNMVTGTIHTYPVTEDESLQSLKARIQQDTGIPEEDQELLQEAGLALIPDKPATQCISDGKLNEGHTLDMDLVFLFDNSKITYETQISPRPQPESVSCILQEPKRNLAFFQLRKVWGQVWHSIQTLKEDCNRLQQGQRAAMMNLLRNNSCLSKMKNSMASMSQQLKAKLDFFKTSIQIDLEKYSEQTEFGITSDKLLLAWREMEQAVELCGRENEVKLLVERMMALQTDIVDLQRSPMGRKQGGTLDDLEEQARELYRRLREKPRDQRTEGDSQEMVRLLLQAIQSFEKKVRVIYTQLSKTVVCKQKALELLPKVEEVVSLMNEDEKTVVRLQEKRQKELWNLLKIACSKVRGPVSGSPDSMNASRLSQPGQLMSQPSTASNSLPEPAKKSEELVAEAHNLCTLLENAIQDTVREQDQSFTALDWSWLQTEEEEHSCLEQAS
Conditions: at 0.1 µM.

Test [19] concerns the target T5, Inhibitor of nuclear factor kappa-B kinase subunit beta (Homo sapiens). The settings on record: at 1 µM.
In test [20] the target is T6, Inhibitor of nuclear factor kappa-B kinase subunit epsilon (Homo sapiens) (UniProt Q14164).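 Further: mean inhibition of IKKε reported, from the GSK PKIS dataset.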
T6 sequence (whole entry): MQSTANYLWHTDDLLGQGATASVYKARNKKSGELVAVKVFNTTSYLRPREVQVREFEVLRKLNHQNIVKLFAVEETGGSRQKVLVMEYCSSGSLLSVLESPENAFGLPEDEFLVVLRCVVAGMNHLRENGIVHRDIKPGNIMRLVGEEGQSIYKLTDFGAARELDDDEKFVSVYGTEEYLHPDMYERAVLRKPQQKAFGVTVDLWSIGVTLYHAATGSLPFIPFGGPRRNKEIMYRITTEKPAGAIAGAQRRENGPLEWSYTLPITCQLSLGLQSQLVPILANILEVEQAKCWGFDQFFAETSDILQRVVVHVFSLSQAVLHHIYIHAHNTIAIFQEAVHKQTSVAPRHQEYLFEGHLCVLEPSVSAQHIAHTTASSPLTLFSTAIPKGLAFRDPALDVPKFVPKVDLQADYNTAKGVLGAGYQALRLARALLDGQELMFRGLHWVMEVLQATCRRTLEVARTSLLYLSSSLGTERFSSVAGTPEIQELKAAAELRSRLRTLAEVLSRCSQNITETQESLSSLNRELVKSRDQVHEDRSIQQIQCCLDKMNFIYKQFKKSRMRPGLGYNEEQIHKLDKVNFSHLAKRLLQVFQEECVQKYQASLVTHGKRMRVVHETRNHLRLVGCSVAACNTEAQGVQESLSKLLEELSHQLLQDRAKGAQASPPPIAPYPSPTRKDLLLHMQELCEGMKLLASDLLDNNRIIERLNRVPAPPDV
Conditions: at 0.1 µM.

SMILES strings stand for the structures.

Sequence of Sphingosine kinase 1 (Homo sapiens) (Q9NYA1 whole entry): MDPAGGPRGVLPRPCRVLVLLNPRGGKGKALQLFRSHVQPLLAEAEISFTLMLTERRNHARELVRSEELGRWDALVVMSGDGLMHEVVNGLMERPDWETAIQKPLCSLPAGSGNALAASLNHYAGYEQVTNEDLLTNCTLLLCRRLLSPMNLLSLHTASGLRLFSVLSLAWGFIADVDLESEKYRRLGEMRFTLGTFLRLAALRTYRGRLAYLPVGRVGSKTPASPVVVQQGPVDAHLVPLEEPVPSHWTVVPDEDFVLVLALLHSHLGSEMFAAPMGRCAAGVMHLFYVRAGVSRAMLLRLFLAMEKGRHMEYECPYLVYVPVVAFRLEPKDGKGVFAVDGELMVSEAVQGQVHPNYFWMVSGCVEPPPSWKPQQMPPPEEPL
Sequence of Phosphatidylinositol 4-kinase beta (Homo sapiens) (Q9UBF8 2-816 limits assumed): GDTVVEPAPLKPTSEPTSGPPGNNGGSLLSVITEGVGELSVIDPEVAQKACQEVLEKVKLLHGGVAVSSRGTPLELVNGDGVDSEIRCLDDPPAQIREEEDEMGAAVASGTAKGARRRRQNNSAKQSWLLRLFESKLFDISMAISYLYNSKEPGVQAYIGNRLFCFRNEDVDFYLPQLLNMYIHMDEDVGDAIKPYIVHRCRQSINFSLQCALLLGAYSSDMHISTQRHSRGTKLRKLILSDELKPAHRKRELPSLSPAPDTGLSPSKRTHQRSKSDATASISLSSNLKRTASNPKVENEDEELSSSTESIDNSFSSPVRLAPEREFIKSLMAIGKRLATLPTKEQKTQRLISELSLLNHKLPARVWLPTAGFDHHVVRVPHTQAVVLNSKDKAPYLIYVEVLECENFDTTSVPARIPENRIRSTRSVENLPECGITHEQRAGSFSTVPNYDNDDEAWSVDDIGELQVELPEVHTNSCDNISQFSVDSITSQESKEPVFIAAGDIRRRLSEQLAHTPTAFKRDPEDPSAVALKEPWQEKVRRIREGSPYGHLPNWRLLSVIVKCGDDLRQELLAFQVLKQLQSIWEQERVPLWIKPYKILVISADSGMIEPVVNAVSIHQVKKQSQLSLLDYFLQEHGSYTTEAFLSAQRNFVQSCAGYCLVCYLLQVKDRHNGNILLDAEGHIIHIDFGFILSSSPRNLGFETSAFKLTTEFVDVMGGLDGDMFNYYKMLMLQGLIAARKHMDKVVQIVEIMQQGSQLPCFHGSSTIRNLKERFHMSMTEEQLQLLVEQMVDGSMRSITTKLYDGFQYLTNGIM
Sequence of Phosphatidylinositol 4,5-bisphosphate 3-kinase catalytic subunit alpha isoform (Homo sapiens) (P42336 whole entry, canonical isoform): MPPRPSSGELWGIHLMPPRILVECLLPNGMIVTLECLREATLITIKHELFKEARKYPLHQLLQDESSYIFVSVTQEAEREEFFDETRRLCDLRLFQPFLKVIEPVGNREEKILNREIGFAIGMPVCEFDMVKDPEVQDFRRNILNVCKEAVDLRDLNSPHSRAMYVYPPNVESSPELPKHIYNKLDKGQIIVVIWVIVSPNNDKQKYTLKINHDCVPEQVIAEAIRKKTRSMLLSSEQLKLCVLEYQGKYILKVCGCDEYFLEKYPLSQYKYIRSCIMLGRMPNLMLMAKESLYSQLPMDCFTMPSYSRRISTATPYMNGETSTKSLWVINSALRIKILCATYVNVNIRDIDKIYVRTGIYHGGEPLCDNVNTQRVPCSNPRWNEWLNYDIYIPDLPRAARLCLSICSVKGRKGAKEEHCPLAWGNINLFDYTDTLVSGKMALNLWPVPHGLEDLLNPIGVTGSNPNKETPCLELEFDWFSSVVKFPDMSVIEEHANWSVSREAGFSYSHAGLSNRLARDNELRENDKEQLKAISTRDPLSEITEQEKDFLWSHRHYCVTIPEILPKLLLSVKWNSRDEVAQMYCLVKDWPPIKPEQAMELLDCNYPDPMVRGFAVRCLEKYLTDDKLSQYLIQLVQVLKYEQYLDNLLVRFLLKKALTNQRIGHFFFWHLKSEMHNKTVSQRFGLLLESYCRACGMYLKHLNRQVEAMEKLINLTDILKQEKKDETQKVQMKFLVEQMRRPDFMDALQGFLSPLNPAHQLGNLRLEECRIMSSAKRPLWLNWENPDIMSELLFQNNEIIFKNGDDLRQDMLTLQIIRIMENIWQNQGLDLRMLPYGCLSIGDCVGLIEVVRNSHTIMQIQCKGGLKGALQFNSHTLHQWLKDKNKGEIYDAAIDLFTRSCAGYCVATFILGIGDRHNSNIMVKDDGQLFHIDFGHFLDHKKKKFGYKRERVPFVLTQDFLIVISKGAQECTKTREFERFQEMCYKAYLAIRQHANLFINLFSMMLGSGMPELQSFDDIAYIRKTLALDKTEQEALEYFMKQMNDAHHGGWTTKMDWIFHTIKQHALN
Sequence of Casein kinase II subunit alpha (Homo sapiens) (P68400 whole entry, looked up): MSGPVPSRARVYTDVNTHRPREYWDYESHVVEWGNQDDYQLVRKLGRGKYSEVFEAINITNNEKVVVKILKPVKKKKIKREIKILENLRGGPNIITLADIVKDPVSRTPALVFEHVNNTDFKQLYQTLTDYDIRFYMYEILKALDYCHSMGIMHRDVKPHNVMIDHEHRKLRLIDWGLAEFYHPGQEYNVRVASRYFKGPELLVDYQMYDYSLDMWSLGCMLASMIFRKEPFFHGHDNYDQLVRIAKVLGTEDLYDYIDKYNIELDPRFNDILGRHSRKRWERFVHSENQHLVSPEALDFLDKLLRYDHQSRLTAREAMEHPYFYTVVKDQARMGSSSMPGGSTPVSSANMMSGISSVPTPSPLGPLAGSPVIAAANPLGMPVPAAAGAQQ
Sequence of SRSF protein kinase 1 (Homo sapiens) (Q96SB4 whole entry): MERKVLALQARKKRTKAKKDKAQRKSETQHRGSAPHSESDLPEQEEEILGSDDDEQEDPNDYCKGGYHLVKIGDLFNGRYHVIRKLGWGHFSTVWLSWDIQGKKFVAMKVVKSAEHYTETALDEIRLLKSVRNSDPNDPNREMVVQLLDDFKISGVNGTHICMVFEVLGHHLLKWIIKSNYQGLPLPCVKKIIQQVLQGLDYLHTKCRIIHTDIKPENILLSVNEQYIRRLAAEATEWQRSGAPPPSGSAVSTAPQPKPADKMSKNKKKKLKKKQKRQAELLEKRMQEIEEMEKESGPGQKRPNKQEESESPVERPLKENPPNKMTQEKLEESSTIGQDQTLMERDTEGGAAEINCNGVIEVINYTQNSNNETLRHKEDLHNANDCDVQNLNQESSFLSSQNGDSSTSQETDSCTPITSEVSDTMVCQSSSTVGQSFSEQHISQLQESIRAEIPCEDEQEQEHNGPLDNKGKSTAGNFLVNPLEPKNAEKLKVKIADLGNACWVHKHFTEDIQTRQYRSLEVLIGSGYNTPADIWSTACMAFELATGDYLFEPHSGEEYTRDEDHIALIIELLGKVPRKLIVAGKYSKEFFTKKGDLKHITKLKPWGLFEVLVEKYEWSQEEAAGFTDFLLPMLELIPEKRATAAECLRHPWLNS

As a reminder, the inhibition is the relative decrease from the control value, in per cent. As to `Cc1ccc(NC(=O)c2ccnc(N3CCCC3)c2)cc1-c1ccc(C(=O)NCC2CC2)cc1`, the inhibition in [1] was 4.14%; in test [2], -2.03%; in test [3], -3.61%; in test [4] it was 4.02%; in test [5], 14.5%; in test [6], 3.4%. The inhibition in test [7] is 14.4%; in test [8] it was -4.29%; in [9] it was -0.13%; in test [10] it was -0.32%; in [11] it was 0.63%; in test [12], 0.74%. In addition, the inhibition is -0.47% in [13]; 7.04% in test [14]; 4.49% in [15]; 0.55% in [16]; 0.16% in test [17]; 9.14% in test [18]. The inhibition in [19] came to 9.33%; in test [20] it was 5.82%.

`Cc1cc(O)cc(C)c1/C=C/c1cncc(-c2nn[nH]n2)c1`: the inhibition in test [1] was 3.07%; in test [2], -1.87%; in test [3], -2.36%; in test [4], 3.19%; in test [5] it was 5.13%; in [6] it was 2.19%. In addition, the inhibition in test [7] was 6.52%; in [8], -5.96%; in test [9] it was -0.98%; in test [10] it was 0.56%; in test [11] it was -1.54%; in [12], 1.53%. The inhibition in test [13] is -0.11%; in test [14] it was 2.01%; in [15], 6.14%; in [16], 4.82%; in test [17], 4%; in [18], 5.96%. Moreover, the inhibition in test [19] was 4.65%; in test [20], 5.04%.

`CCN1CCC(CC(=O)Nc2n[nH]c3nc(-c4cccs4)c(Br)cc23)CC1`: the inhibition in test [1] was -2.22%; in [2], 1.28%; in test [3], 1.67%; in test [4], -1.25%; in test [5], -0.57%; in test [6] it was 0.69%. In addition, the inhibition was 2.28% in [7]; 4.28% in test [8]; -0.5% in test [9]; -0.97% in test [10]; 1.53% in test [11]; -0.06% in [12]. The inhibition in [13] is -0.11%; in test [14] it was 1.1%; in [15], 4.38%; in [16] it was 4.35%; in test [17] it was 5.49%; in test [18] it was -1.36%. Moreover, the inhibition in [19] was -2.71%; in test [20], -5.79%.

For `O=C1NC(=O)C(N2CCc3ccccc32)=C1c1ccc(Cl)cc1`, the inhibition in test [1] was 3.35%; in test [2], -1.77%; in [3], -3.78%; in test [4] it was 4.21%; in test [5], 6.29%; in test [6] it was 3.6%. Besides, the inhibition in [7] is 5.56%; in [8], -1.76%; in test [9], -1.34%; in test [11], 2.74%; in test [12], 0.69%; in test [13] it was 0.87%. Moreover, the inhibition in [14] is 1.59%; in [15], -1.39%; in [16], 5.45%; in test [17] it was 4.39%; in [18] it was 5.07%; in [19] it was 4.89%. Moreover, the inhibition in test [20] is 3.79%.
